Test results from PubChem BioAssay AID463095 (Sanford-Burnham Center for Chemical Genomics, 2010).
The other results are listed elsewhere or left out. Activity calls are given as the source filed them.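 The calls were made as follows: active = proliferation increase above 40% at any of the four tested concentrations; inactive = the rest.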

Experiment: inducers of beta-cell proliferation in MIN6, confirmation, MIN6 cells, mouse (AID 463095)
Details: ATPlite luminescence, 48 h, cells kept in 0.2% serum, scaled between 0.2% and 10% serum; series mostly up to 50 µM

| SMILES | outcome |
| --- | --- |
| Cc1ccccc1CNC(=O)CCC(=O)N1Cc2ccccc2Oc2ncccc21 | inactive |
| COc1ccc(CCn2c(=N)c(C(=O)NCc3ccco3)cc3c(=O)n4cccc(C)c4nc32)cc1 | inactive |
| COC(=O)Nc1sc2nc(C)cc(C)c2c1-n1cccc1 | inactive |
| CCOC(=O)Nc1sc(C(=O)N(C)C)c(C)c1C(=O)OCC | inactive |
| CC(=O)c1ccc(S(=O)(=O)NCc2nnnn2-c2ccccc2)cc1 | inactive |
| Fc1ccc(CNCc2ccc(Br)cc2)cc1 | inactive |
| CCn1c(=O)n(CC)c2cc(N3CCCC3)c(NC(=O)c3ccccc3Br)cc21 | inactive |
| CCn1c(=O)c([N+](=O)[O-])c(NCc2ccc3c(c2)OCO3)c2ccccc21 | inactive |
| CC/C(=N/Nc1ccccc1)c1cnnc(SC)n1 | inactive |
| O=C(Nc1ccc(F)cc1)C1CCCN(S(=O)(=O)c2ccc(-n3cnnn3)cc2)C1 (stereo unspecified) | inactive |
| C/C(=N\NC(=O)c1ccccc1C)c1ccc(N2CCOCC2)cc1 | inactive |
| COc1cc2c(cc1OC)C(C(=O)NCc1ccco1)C1c3ccccc3CCN1C2=O (stereo unspecified) | inactive |
| CCOc1ccccc1NC(=O)Nc1cc(OC)ccc1OC | inactive |
| Cn1nc(-c2ccccc2)c2cc([N+](=O)[O-])ccc21 | inactive |
| OC1CN=C2Sc3ccccc3N2C1 (stereo unspecified) | inactive |
| O=S(=O)(NCCOc1cccc2cccnc12)c1ccc(F)cc1 | inactive |
| COc1ccc(CCC(=O)c2ccc(OC)cc2)cc1 | inactive |
| Cc1ccc(C(=O)Nc2ccc(NC(=O)c3cccs3)cc2)c(C)c1 | inactive |
| Cc1ccc(S(=O)(=O)N2CCCCC2)cc1C(=O)N1CCN(CCO)CC1 | inactive |
| COc1ccccc1N=Cc1c(O)c2ccccc2oc1=O | inactive |
| CCOC(=O)C1=C(CC)OC(N)=C(C#N)C1c1ccc(F)cc1F (stereo unspecified) | inactive |
